Laboratory results reported in PubChem BioAssay (EPA / NIEHS).
The source made the active and inactive calls. The calls were made as follows: active = hit-call score of the fitted dose curve at least 0.9, where 1 is the maximum; inactive = score below 0.9.

What was measured:
Conditions in all cases: mRNA level, 48 h; actives raise or lower the signal
[1] = read-out: growth arrest and DNA damage 45 (GADD45A), GADD45A (gene 1647); assay: LTEA_HepaRG_GADD45A: Life Technologies and Expression Analysis (LTEA) Assay for growth arrest and DNA damage 45 (GADD45A) using HepaRG (AID 2283458)
How it was run: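 Differentiated HepaRG cells exposed 48 h in serum-free induction medium to 8 concentrations, top 100 uM in half-log steps, 0.5% DMSO. GADD45A mRNA quantified by qRT-PCR, normalized to ACTB, GAPDH and POLR2A; bidirectional fit versus DMSO.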

[2] = read-out: Forkhead box O3 (FOXO3), FOXO3 (gene 2309); assay: LTEA_HepaRG_FOXO3: Life Technologies and Expression Analysis (LTEA) Assay for Forkhead box O3 (FOXO3) using HepaRG (AID 2283459)
How it was run: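 Differentiated human HepaRG cells in serum-free induction medium were exposed in duplicate for 48 h to eight half-log concentrations up to 100 uM in 0.5% DMSO. FOXO3 mRNA was quantified by qRT-PCR, normalized to ACTB, GAPDH and POLR2A, with bidirectional fitting versus DMSO.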

[3] = read-out: ABC Transporter (ABCB1), ABCB1 (gene 5243); assay: LTEA_HepaRG_ABCB1: Life Technologies and Expression Analysis (LTEA) Assay for ABC Transporter (ABCB1) using HepaRG (AID 2283460)
How it was run: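 Differentiated human HepaRG cells, plated 48 h then switched to serum-free induction medium, were exposed in duplicate to eight half-log concentrations up to 100 uM in 0.5% DMSO for 48 h. ABCB1 mRNA was measured by TaqMan qRT-PCR, normalized to ACTB/GAPDH/POLR2A.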

[4] = read-out: growth arrest and DNA damage 45 (GADD45B), GADD45B (gene 4616); assay: LTEA_HepaRG_GADD45B: Life Technologies and Expression Analysis (LTEA) Assay for growth arrest and DNA damage 45 (GADD45B) using HepaRG (AID 2283461)
How it was run: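 Values are bidirectional concentration-response fits against 0.5% DMSO controls. Underlying data: qRT-PCR mRNA levels in human HepaRG liver cells treated 48 h in serum-free induction medium, eight concentrations topping at 100 uM.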

[5] = read-out: ABC Transporter (ABCC3), ABCC3 (gene 8714); assay: LTEA_HepaRG_ABCC3: Life Technologies and Expression Analysis (LTEA) Assay for ABC Transporter (ABCC3) using HepaRG (AID 2283462)
How it was run: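 Differentiated HepaRG liver cells receive test chemicals at eight concentrations (max 100 uM) for 48 h. Expression of ABCC3 is quantified by qRT-PCR against ACTB, GAPDH and POLR2A, and activity is fitted in both directions against the DMSO control.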

[6] = read-out: ABC Transporter (ABCB11), ABCB11 (gene 8647); assay: LTEA_HepaRG_ABCB11: Life Technologies and Expression Analysis (LTEA) Assay for ABC Transporter (ABCB11) using HepaRG (AID 2283463)
How it was run: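 Differentiated human HepaRG cells were exposed for 48 h in serum-free induction medium to eight half-log concentrations up to 100 uM in 0.5% DMSO. ABCB11 mRNA was quantified by qRT-PCR, normalized to ACTB, GAPDH and POLR2A, and fitted bidirectionally versus DMSO.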

[7] = read-out: ABC Transporter (ABCC2), ABCC2 (gene 1244); assay: LTEA_HepaRG_ABCC2: Life Technologies and Expression Analysis (LTEA) Assay for ABC Transporter (ABCC2) using HepaRG (AID 2283464)
How it was run: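 Gene expression of ABCC2 was determined by qRT-PCR in HepaRG cells exposed 48 h to chemicals (highest 100 uM, half-log dilutions). Activity was fitted in both directions relative to 0.5% DMSO vehicle.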

[8] = read-out: Broad substrate specificity ATP-binding cassette transporter ABCG2 (Homo sapiens) (UniProt Q9UNQ0); assay: LTEA_HepaRG_ABCG2: Life Technologies and Expression Analysis (LTEA) Assay for ABC Transporter (ABCG2) using HepaRG (AID 2283465)
How it was run: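 Differentiated HepaRG cells in serum-free induction medium were exposed for 48 h, in duplicate, to eight half-log concentrations up to 100 uM in 0.5% DMSO. ABCG2 mRNA was measured by TaqMan qRT-PCR, normalized to ACTB, GAPDH and POLR2A, and fitted bidirectionally versus DMSO.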

[9] = read-out: ATP-citrate lyase (ACLY), ACLY (gene 47); assay: LTEA_HepaRG_ACLY: Life Technologies and Expression Analysis (LTEA) Assay for ATP-citrate lyase (ACLY) using HepaRG (AID 2283466)
How it was run: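 Differentiated human HepaRG cells in serum-free induction medium exposed 48 h, in duplicate, to eight half-log concentrations from 100 uM top in 0.5% DMSO; ACLY mRNA measured by qRT-PCR, normalized to ACTB, GAPDH, POLR2A, fitted bidirectionally versus DMSO.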

[10] = read-out: Peroxisomal acyl-coenzyme A oxidase 1 (ACOX1) gene, ACOX1 (gene 51); assay: LTEA_HepaRG_ACOX1: Life Technologies and Expression Analysis (LTEA) Assay for Peroxisomal acyl-coenzyme A oxidase 1 (ACOX1) gene using HepaRG (AID 2283467)
How it was run: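 Differentiated human HepaRG cells were exposed in duplicate for 48 h in serum-free induction medium to eight half-log concentrations up to 100 uM in 0.5% DMSO. ACOX1 mRNA was then quantified by TaqMan qRT-PCR, normalized to ACTB, GAPDH and POLR2A.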

[11] = read-out: Bcl-2 (BAD) gene, BAD (gene 572); assay: LTEA_HepaRG_BAD: Life Technologies and Expression Analysis (LTEA) Assay for Bcl-2 (BAD) gene using HepaRG (AID 2283469)
How it was run: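 Differentiated human HepaRG cells in serum-free induction medium were exposed in duplicate for 48 h to eight concentrations (top 100 uM, half-log steps, 0.5% DMSO). BAD mRNA was quantified by qRT-PCR normalised to ACTB, GAPDH and POLR2A, with bidirectional fitting versus DMSO.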

[12] = read-out: adenosine kinase (ADK) gene, ADK (gene 132); assay: LTEA_HepaRG_ADK: Life Technologies and Expression Analysis (LTEA) Assay for adenosine kinase (ADK) gene using HepaRG (AID 2283471)
How it was run: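 HepaRG (human liver), 48 h chemical exposure, 8-pt half-log series, top 100 uM, 0.5% DMSO vehicle. Readout: ADK mRNA by qRT-PCR vs housekeeping genes; bidirectional curve fit relative to DMSO baseline.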

[13] = read-out: Alpha-fetoprotein (AFP) gene, AFP (gene 174); assay: LTEA_HepaRG_AFP: Life Technologies and Expression Analysis (LTEA) Assay for Alpha-fetoprotein (AFP) gene using HepaRG (AID 2283472)
How it was run: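 Differentiated human HepaRG cells exposed 48 h in serum-free induction medium, 8-point half-log series from 100 uM in 0.5% DMSO, duplicate. AFP mRNA by qRT-PCR, normalized to ACTB, GAPDH, POLR2A; bidirectional fit vs DMSO.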

BCL2L11 (gene 10018) = assay: LTEA_HepaRG_BCL2L11: Life Technologies and Expression Analysis (LTEA) Assay for Bcl-2 (BCL2L11) gene using HepaRG (AID 2283473)
How it was run: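 Cells were plated, cultured 48 h, switched to serum-free induction medium, then dosed in duplicate for 48 h at eight half-log concentrations up to 100 uM. Lysates underwent RNA isolation and TaqMan qRT-PCR; gain or loss versus DMSO was fitted.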

[14] = read-out: Apolipoprotein A-V (APOA5) gene, APOA5 (gene 116519); assay: LTEA_HepaRG_APOA5: Life Technologies and Expression Analysis (LTEA) Assay for Apolipoprotein A-V (APOA5) gene using HepaRG (AID 2283474)
How it was run: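 Human liver HepaRG cells are treated 48 h with test chemicals (100 uM top, half-log dilutions, 0.5% DMSO). APOA5 mRNA induction or loss is measured by qRT-PCR relative to vehicle.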

[15] = read-out: Apoptosis regulator Bcl-2 (Homo sapiens) (UniProt P10415); assay: LTEA_HepaRG_BCL2: Life Technologies and Expression Analysis (LTEA) Assay for Bcl-2 gene using HepaRG (AID 2283475)
How it was run: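 Differentiated human HepaRG cells in serum-free induction medium exposed 48 h, in duplicate, to 8-point half-log series from 100 uM in 0.5% DMSO. BCL2 mRNA by qRT-PCR (TaqMan/Fluidigm), normalized to ACTB, GAPDH, POLR2A; bidirectional fit against DMSO.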

[16] = read-out: Bcl-2 (BID) gene, BID (gene 637); assay: LTEA_HepaRG_BID: Life Technologies and Expression Analysis (LTEA) Assay for Bcl-2 (BID) gene using HepaRG (AID 2283476)
How it was run: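 Gene expression by qRT-PCR in HepaRG cells after 48 h exposure, duplicate wells, eight half-log concentrations topping at 100 uM in 0.5% DMSO. Normalized to ACTB, GAPDH, POLR2A; bidirectional fitting relative to DMSO.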

Caspase-3 (Homo sapiens) = Caspase-3 (Homo sapiens) (UniProt P42574); assay: LTEA_HepaRG_CASP3: Life Technologies and Expression Analysis (LTEA) Assay for cysteine-aspartic acid protease (CASP3) using HepaRG (AID 2283477)
Sequence of Caspase-3 (Homo sapiens) (P42574 whole entry, looked up): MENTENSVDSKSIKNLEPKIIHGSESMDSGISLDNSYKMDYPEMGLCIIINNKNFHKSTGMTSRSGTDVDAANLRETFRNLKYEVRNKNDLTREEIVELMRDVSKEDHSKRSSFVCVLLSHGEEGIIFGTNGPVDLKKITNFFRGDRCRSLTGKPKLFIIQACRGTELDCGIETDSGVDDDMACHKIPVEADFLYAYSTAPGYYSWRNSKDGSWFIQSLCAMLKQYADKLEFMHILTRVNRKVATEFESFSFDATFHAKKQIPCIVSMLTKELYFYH
How it was run: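 In HepaRG liver cells dosed for 48 h at up to 100 uM (eight-point, duplicate), CASP3 expression changes are scored by qRT-PCR. Activity is fitted in both directions with 0.5% DMSO as baseline.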

[17] = read-out: Alkaline Phosphatase, Placental (ALPP) gene, ALPP (gene 250); assay: LTEA_HepaRG_ALPP: Life Technologies and Expression Analysis (LTEA) Assay for Alkaline Phosphatase, Placental (ALPP) gene using HepaRG (AID 2283468)
How it was run: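 Expression of ALPP was quantified by qRT-PCR against three housekeeping genes in human HepaRG cultures treated for 48 h with an eight-point concentration series up to 100 uM. Activity in either direction was fitted relative to 0.5% DMSO.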

Measured: AC50

Sequence of Broad substrate specificity ATP-binding cassette transporter ABCG2 (Homo sapiens) (Q9UNQ0 whole entry, looked up): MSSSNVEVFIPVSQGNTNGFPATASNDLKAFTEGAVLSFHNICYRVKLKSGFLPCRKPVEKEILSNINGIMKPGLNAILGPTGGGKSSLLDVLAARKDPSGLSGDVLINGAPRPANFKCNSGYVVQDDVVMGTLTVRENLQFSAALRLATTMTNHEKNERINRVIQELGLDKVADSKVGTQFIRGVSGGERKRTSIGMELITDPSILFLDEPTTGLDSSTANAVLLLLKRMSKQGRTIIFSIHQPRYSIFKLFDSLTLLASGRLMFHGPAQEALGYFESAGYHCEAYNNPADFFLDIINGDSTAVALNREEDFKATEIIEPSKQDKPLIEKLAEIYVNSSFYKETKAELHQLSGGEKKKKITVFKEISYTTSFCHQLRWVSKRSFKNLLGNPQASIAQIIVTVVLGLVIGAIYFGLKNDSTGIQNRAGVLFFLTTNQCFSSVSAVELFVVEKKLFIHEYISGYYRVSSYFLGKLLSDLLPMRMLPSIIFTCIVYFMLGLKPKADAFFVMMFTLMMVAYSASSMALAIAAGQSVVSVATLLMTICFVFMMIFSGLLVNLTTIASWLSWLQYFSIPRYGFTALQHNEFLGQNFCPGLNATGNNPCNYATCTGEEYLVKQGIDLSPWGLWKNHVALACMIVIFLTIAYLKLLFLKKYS
Sequence of Apoptosis regulator Bcl-2 (Homo sapiens) (P10415 whole entry, looked up): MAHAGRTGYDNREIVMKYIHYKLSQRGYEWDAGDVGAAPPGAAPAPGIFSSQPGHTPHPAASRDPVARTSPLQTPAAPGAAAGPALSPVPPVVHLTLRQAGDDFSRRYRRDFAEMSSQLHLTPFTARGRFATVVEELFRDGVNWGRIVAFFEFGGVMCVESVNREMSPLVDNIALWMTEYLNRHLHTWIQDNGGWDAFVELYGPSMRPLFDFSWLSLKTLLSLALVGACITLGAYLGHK

COc1ccc(C(=O)Nc2nc3ccccc3c(NCc3ccccc3)c2C#N)cc1
active: [4] 16 µM | [6] 13.3 µM | [8] 17.4 µM | [9] 16.5 µM | [10] 13.3 µM | [13] 21.7 µM | BCL2L11 (gene 10018) 10.8 µM
not listed: [17]
inactive: all other assays above

CCCC(=O)O
active: [1] 99.3 nM
not listed: [2] | [14]
inactive: all other assays above
